Results on 34 compounds are retold here after ChEMBL document CHEMBL1961873, “Compounds: GSK PKIS; Assays: Nanosyn kinase panel” (2012).

Sequence of Receptor tyrosine-protein kinase erbB-4 (Homo sapiens) (Q15303 whole entry): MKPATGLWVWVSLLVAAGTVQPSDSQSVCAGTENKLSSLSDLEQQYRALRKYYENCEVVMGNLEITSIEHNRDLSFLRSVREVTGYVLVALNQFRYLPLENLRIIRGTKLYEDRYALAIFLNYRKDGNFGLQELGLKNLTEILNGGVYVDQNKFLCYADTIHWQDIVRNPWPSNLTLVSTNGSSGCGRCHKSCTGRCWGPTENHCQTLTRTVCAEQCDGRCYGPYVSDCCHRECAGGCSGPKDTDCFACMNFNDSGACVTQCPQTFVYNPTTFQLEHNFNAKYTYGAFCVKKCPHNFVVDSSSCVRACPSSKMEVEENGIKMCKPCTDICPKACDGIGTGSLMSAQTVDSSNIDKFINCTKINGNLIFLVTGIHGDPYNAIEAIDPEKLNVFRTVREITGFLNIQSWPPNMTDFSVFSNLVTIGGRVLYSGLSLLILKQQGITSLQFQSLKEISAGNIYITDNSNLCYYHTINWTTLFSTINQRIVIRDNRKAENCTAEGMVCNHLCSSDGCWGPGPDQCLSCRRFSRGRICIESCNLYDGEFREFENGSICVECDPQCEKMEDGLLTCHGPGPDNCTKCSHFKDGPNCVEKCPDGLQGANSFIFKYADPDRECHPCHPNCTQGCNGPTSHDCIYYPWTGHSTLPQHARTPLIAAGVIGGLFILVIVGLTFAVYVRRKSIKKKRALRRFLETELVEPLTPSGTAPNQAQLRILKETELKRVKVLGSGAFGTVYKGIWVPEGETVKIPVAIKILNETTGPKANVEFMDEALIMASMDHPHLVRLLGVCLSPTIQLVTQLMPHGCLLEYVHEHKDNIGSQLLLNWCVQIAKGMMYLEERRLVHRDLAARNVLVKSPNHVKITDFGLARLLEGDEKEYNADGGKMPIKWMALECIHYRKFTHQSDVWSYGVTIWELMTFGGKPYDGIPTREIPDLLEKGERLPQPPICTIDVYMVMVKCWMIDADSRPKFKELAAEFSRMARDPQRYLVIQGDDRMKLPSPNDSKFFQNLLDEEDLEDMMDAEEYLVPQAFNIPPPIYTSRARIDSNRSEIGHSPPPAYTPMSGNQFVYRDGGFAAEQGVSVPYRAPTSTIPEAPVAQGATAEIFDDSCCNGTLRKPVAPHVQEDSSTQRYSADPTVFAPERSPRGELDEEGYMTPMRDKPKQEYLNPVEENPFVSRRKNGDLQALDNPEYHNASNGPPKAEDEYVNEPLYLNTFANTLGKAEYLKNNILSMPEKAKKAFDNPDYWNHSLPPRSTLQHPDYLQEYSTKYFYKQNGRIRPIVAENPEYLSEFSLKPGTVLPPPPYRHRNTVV

The first assay has as its target Receptor tyrosine-protein kinase erbB-4 (Homo sapiens) (UniProt Q15303). Particulars: at 1 µM.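 Note: each value is a mean percent inhibition of ERBB4.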
Consider `CCCN(CCS(C)(=O)=O)Cc1ccc(-c2ccc3ncnc(Nc4ccc(OCc5cccc(F)c5)c(Cl)c4)c3c2)o1`, for which the inhibition is 79.2%.

Consider `Cc1ccc2c(-c3ccnc(Nc4ccccc4)n3)c(-c3ccc(F)cc3)nn2n1`, for which the inhibition was 88.7%.

Take `Fc1ccc(-c2cc(-c3c[nH]nc3-c3ccccn3)ccn2)cc1`: the inhibition came to 12.7%.

`FC(F)(F)c1cccc(-c2nn3ncccc3c2-c2ccnc(Nc3ccc4c(c3)OCCO4)n2)c1`: the inhibition amounted to 81.5%.

With `N#Cc1c(NC(=O)CN2CCOCC2)sc2c1CCCC2`, the inhibition turned out to be 5.12%.

In the case of `c1ccc(COc2ccc(Nc3ncnc4ccc(-c5ccco5)cc34)cc2)cc1`, the inhibition came out at 79.3%.

Turning to `Fc1ccc(-c2nn3ccccc3c2-c2ccncc2)cc1`, the inhibition is 27.2%.

As to `Cc1cccc(Nc2ncc(-c3ccccc3)o2)c1`, the inhibition was 8.57%.

As for `COc1cc2c(cc1Nc1nc(Nc3ccsc3C(N)=O)c3cc[nH]c3n1)N(C(=O)CN(C)C)CCC2(C)C`, the inhibition turned out to be 36.4%.

Consider `c1cc(-c2cnn3nc(N4CCOCC4)ccc23)nc(NC2CC2)n1`, for which the inhibition stood at 15.3%.

As to `CC(=O)NCc1cccc(C#Cc2cncnc2Nc2ccc(OCc3cccc(F)c3)c(Cl)c2)c1`, the inhibition is 50.4%.

Take `CC(=O)Nc1cccc(C#Cc2cncnc2Nc2ccc(OCc3cccc(F)c3)c(Cl)c2)c1`: the inhibition turned out to be 57.1%.

Regarding `Nc1nc(-c2cccc(Cl)c2)c(-c2ccc3ncccc3n2)s1`, the inhibition turned out to be 28.1%.

Take `COc1ccc(-c2oc3ncnc(N)c3c2-c2ccc(NC(=O)Nc3cc(C(F)(F)F)ccc3F)cc2)cc1`: the inhibition was found to be 14.6%.

`CC(C)(CO)CNC(=O)c1ccc2c(c1)/C(=N/Nc1ccc(S(N)(=O)=O)cc1)C(=O)N2`: the inhibition was found to be 7.73%.

In the case of `CCNC(=O)O[C@H]1CN[C@H](C#Cc2cc3ncnc(Nc4ccc(OCc5cccc(F)c5)c(Cl)c4)c3s2)C1`, the inhibition was 101%.

For `O=C(O[C@H]1CN[C@H](C#Cc2cc3ncnc(Nc4ccc(Cc5ccccc5)cc4)c3s2)C1)N1CCOCC1`, the inhibition turned out to be 107%.

With `CCn1c(-c2nonc2N)nc2ccccc21`, the inhibition was determined as 12.3%.

On to `COc1ccc2[nH]c3c4[nH]c5ccc(OC)cc5c4c4c(c3c2c1)C(=O)NC4=O`, for which the inhibition is 45.9%.

For `CCn1cc(-c2ccnc3[nH]ccc23)c(-c2cccc(NC(=O)Nc3ccc(OCc4ccccc4)cc3)c2)n1`, the inhibition amounted to 63.5%.

Regarding `Fc1ccc(-c2nn3ncccc3c2-c2ccnc(Nc3ccc4c(c3)OCCO4)n2)cc1`, the inhibition is 94.6%.

On to `CCN1CCC(CC(=O)Nc2n[nH]c3nnc(-c4cccc(F)c4F)cc23)CC1`, for which the inhibition was found to be 10.1%.

On to `CC(C)COC(=O)c1ccc2c(c1)/C(=C/Nc1ccc(S(N)(=O)=O)cc1)C(=O)N2`, for which the inhibition is -2.34%.

With `COC(=O)Nc1nc2ccc(S(=O)(=O)c3ccc(NC(=O)Nc4cc(C(F)(F)F)ccc4F)cc3)cc2[nH]1`, the inhibition came out at 12.2%.

Consider `CCOc1ccc2c(-c3ccnc(Nc4cccc(C(F)(F)F)c4)n3)cnn2n1`, for which the inhibition was 6.85%.

In the case of `COc1cccc(-n2ncc3c(N/N=C/c4ccc(F)cc4)ncnc32)c1`, the inhibition came out at 11.2%.

For `COc1cc(Nc2nccc(Nc3ccc4c(C)n[nH]c4c3)n2)cc(OC)c1OC`, the inhibition was 27.6%.

As to `CC1=C(C(=O)Nc2cc(Cl)c3[nH]ncc3c2)C(c2ccc(C(F)(F)F)cc2)CC(=O)N1` (configuration not stated), the inhibition worked out at 31.2%.

`CCn1c(-c2nonc2N)nc2c(C#CC(C)(C)O)ncc(OC3CCNCC3)c21`: the inhibition amounted to 10.3%.

For the compound `CNC(=O)c1cccc(C#Cc2cncnc2Nc2ccc(OCc3cccc(F)c3)c(Cl)c2)c1`, the inhibition turned out to be 58.4%.

Take `COc1ccc(-c2cc3c(N)ncnc3o2)cc1`: the inhibition is 1.85%.

Turning to `COc1cc(/C=N/Nc2ncnc3[nH]ncc23)ccc1O`, the inhibition worked out at 21.1%.

In the case of `NS(=O)(=O)c1ccc(Nc2ncc(-c3ccccc3)o2)cc1`, the inhibition turned out to be 10.5%.

The target in the next assay is Tyrosine-protein kinase Fer (Homo sapiens) (UniProt P16591). The note with it: at 0.1 µM.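 Note: reported figures are averaged percent inhibition of FER.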
Sequence of Tyrosine-protein kinase Fer (Homo sapiens) (P16591 whole entry, looked up): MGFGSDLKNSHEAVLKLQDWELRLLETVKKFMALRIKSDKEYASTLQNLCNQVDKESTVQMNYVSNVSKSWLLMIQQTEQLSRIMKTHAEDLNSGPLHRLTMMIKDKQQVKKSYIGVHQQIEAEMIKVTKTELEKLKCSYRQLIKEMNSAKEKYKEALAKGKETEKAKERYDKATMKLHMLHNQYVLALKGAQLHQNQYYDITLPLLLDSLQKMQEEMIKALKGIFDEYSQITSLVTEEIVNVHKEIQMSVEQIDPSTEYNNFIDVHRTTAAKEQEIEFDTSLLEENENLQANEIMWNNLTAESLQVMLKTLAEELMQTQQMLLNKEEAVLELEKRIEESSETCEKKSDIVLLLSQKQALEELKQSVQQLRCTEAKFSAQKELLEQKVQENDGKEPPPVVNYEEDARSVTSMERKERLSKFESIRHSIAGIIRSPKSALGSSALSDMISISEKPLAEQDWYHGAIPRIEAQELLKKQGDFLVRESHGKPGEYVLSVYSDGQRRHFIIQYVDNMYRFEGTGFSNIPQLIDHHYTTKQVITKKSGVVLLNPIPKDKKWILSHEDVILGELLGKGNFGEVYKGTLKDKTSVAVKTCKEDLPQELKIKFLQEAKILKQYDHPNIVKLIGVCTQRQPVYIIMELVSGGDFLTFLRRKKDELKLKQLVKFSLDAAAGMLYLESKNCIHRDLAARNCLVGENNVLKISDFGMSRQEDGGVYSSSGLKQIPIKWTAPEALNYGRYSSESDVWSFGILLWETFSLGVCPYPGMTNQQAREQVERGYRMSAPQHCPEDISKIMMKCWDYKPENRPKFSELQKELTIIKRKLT
For `CCCN(CCS(C)(=O)=O)Cc1ccc(-c2ccc3ncnc(Nc4ccc(OCc5cccc(F)c5)c(Cl)c4)c3c2)o1`, the inhibition was determined as 2.14%.

Consider `Cc1ccc2c(-c3ccnc(Nc4ccccc4)n3)c(-c3ccc(F)cc3)nn2n1`, for which the inhibition was 0.47%.

For the compound `Fc1ccc(-c2cc(-c3c[nH]nc3-c3ccccn3)ccn2)cc1`, the inhibition was 4.53%.

In the case of `FC(F)(F)c1cccc(-c2nn3ncccc3c2-c2ccnc(Nc3ccc4c(c3)OCCO4)n2)c1`, the inhibition turned out to be 0.32%.

For the compound `N#Cc1c(NC(=O)CN2CCOCC2)sc2c1CCCC2`, the inhibition turned out to be 8.53%.

For the compound `c1ccc(COc2ccc(Nc3ncnc4ccc(-c5ccco5)cc34)cc2)cc1`, the inhibition was determined as 1.72%.

For the compound `Fc1ccc(-c2nn3ccccc3c2-c2ccncc2)cc1`, the inhibition came out at 1.5%.

Regarding `Cc1cccc(Nc2ncc(-c3ccccc3)o2)c1`, the inhibition was 3.24%.

For the compound `COc1cc2c(cc1Nc1nc(Nc3ccsc3C(N)=O)c3cc[nH]c3n1)N(C(=O)CN(C)C)CCC2(C)C`, the inhibition was 95.5%.

As to `c1cc(-c2cnn3nc(N4CCOCC4)ccc23)nc(NC2CC2)n1`, the inhibition was 0.53%.

Take `CC(=O)NCc1cccc(C#Cc2cncnc2Nc2ccc(OCc3cccc(F)c3)c(Cl)c2)c1`: the inhibition amounted to 2.72%.

Consider `CC(=O)Nc1cccc(C#Cc2cncnc2Nc2ccc(OCc3cccc(F)c3)c(Cl)c2)c1`, for which the inhibition was found to be 1.31%.

In the case of `Nc1nc(-c2cccc(Cl)c2)c(-c2ccc3ncccc3n2)s1`, the inhibition was 4.91%.

Consider `COc1ccc(-c2oc3ncnc(N)c3c2-c2ccc(NC(=O)Nc3cc(C(F)(F)F)ccc3F)cc2)cc1`, for which the inhibition stood at 8.1%.

Consider `CC(C)(CO)CNC(=O)c1ccc2c(c1)/C(=N/Nc1ccc(S(N)(=O)=O)cc1)C(=O)N2`, for which the inhibition was -7.05%.

On to `CCNC(=O)O[C@H]1CN[C@H](C#Cc2cc3ncnc(Nc4ccc(OCc5cccc(F)c5)c(Cl)c4)c3s2)C1`, for which the inhibition worked out at 4.88%.

Turning to `O=C(O[C@H]1CN[C@H](C#Cc2cc3ncnc(Nc4ccc(Cc5ccccc5)cc4)c3s2)C1)N1CCOCC1`, the inhibition is -1.21%.

Regarding `CCn1c(-c2nonc2N)nc2ccccc21`, the inhibition is 5.9%.

Turning to `COc1ccc2[nH]c3c4[nH]c5ccc(OC)cc5c4c4c(c3c2c1)C(=O)NC4=O`, the inhibition was found to be 29.1%.

With `CCn1cc(-c2ccnc3[nH]ccc23)c(-c2cccc(NC(=O)Nc3ccc(OCc4ccccc4)cc3)c2)n1`, the inhibition was determined as 0.08%.

For `Fc1ccc(-c2nn3ncccc3c2-c2ccnc(Nc3ccc4c(c3)OCCO4)n2)cc1`, the inhibition came out at 1.71%.

Consider `CCN1CCC(CC(=O)Nc2n[nH]c3nnc(-c4cccc(F)c4F)cc23)CC1`, for which the inhibition is -0.6%.

Turning to `CC(C)COC(=O)c1ccc2c(c1)/C(=C/Nc1ccc(S(N)(=O)=O)cc1)C(=O)N2`, the inhibition was determined as 0.76%.

On to `COC(=O)Nc1nc2ccc(S(=O)(=O)c3ccc(NC(=O)Nc4cc(C(F)(F)F)ccc4F)cc3)cc2[nH]1`, for which the inhibition is 3.79%.

For `CCOc1ccc2c(-c3ccnc(Nc4cccc(C(F)(F)F)c4)n3)cnn2n1`, the inhibition is 1.8%.

As to `COc1cccc(-n2ncc3c(N/N=C/c4ccc(F)cc4)ncnc32)c1`, the inhibition is 2.73%.

Turning to `COc1cc(Nc2nccc(Nc3ccc4c(C)n[nH]c4c3)n2)cc(OC)c1OC`, the inhibition came to 6.42%.

Regarding `CC1=C(C(=O)Nc2cc(Cl)c3[nH]ncc3c2)C(c2ccc(C(F)(F)F)cc2)CC(=O)N1` (configuration not stated), the inhibition is 4.27%.

Take `CCn1c(-c2nonc2N)nc2c(C#CC(C)(C)O)ncc(OC3CCNCC3)c21`: the inhibition is -0.68%.

`CNC(=O)c1cccc(C#Cc2cncnc2Nc2ccc(OCc3cccc(F)c3)c(Cl)c2)c1`: the inhibition came to 1.71%.

Take `COc1ccc(-c2cc3c(N)ncnc3o2)cc1`: the inhibition is -0.15%.

Take `COc1cc(/C=N/Nc2ncnc3[nH]ncc23)ccc1O`: the inhibition was 3.03%.

With `COc1cc2ncn(-c3cc(OCc4ccccc4C(F)(F)F)c(C(=O)N(C)C)s3)c2cc1OC`, the inhibition is -0.2%.

`NS(=O)(=O)c1ccc(Nc2ncc(-c3ccccc3)o2)cc1`: the inhibition is 2.73%.

A word on the inhibition: it is the change of the read-out against control, counted positive when it falls.
